Compound activity as filed in PubChem BioAssay.
H9c2 protect – modulators protecting cardiomyocytes from myocardial damage; H9c2 cardiomyocytes, H2O2 injury protection, ATPLite, 2 h; protection from H2O2 cell death, % at 20 µM; 360,000 tested, 0.63% active;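 active = compounds giving at least 50% protection of heart cells from peroxide-induced death in the single-dose screen, raw or plate-pattern-corrected value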;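 also: 0% = DMSO wells with peroxide and 100% = DMSO wells without peroxide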
Mot1-301 SUMO – SUMOylation pathway inhibition by Mot1-301 growth rescue | S. cerevisiae Mot1-301 growth rescue, ATP luminescence, 38.5C; percent above DMSO median, 100 means doubled | growth rescue, % at 18.8 µM | 320,000 tested, 1% active | AID 2716;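 active = every valid replicate shows activation above 250% relative to neutral control wells; inactive = the rest, any valid replicate at or below 250%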;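 also: OY570 slx delta 5 strain wells were the positive control but not used for scaling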
AI-2 QS mod – Vibrio harveyi AI-2 quorum sensing modulation; Vibrio harveyi JMH597 AI-2 luminescence/OD600 ratio, 9 h; hits give low values; strain lacks LuxN and CqsS sensors; 0 = neutral-control median; activity change, % at 7.5 µM; 300,000 tested, 0.4% active; in the data active = activity change below about -75%, passing the limit was not always enough;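 also: luminescence divided by OD600 gain over 9 h not by final OD600 alone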
AHR act – activates the human aryl hydrocarbon receptor | P35869 | AHR-responsive luciferase reporter cells, luminescence | activation, % at 5 µM | 320,000 tested, 2.5% active | AID 2796; in the data active = activation above about 47%;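 also: 0% = vehicle wells and 100% = reference agonist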
NTR1 agonist – agonists of human neurotensin receptor NTR1; P30989; NTR1-U2OS beta-arrestin-GFP spot imaging, agonist mode; activation, % at 20 µM; 330,000 tested, 0.17% active; AID 493036;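 active = activation at or above 40% of the spot to cytoplasm intensity ratio, with at least 20 cells analyzed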;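 also: 0% = DMSO without peptide and 100% = 100 nM NTR1 peptide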
Target sequence (P30989 whole entry, looked up): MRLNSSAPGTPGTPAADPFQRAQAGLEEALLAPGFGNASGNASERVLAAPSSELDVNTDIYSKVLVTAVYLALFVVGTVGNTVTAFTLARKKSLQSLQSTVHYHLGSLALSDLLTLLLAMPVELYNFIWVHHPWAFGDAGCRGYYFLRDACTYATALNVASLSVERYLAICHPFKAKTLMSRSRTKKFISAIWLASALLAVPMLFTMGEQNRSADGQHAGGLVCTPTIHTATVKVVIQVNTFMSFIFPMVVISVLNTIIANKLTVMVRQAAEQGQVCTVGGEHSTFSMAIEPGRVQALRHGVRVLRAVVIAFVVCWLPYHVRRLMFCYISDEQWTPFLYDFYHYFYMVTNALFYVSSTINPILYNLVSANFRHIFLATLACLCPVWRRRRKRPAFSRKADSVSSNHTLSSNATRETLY
GRIN3A LBD mod – modulators (binders) of human NR3A ligand-binding domain | NR3A LBD differential scanning fluorimetry, Tm shift; 0% = protein alone, 100% = glycine-bound protein | Tm shift relative to glycine control, % at 25 µM | 340,000 tested, 2.5% active | AID 1259313;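 active = melting temperature shift of at least 10% of the positive control shift, at one fixed dose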
The depositor's hits bear a star; . = not tested or not shown. In the library only some 6.2% were active in any assay of this set; here they are far more common.

SMILES | H9c2 protect | Mot1-301 SUMO | AI-2 QS mod | AHR act | NTR1 agonist | GRIN3A LBD mod
COc1ccccc1OCCCn1c(=O)oc2ccc(C)cc21 | 0.1 | 5.4 | 14.1 | 59.7* | -0.6 | -1.4
C=CCc1cccc(OC)c1OCCOCCn1ccnc1 | 12.3 | 4.6 | 26.1 | 73.3* | 0.7 | 12.2*
C/C(=N\NC(=O)CC1N=C(Cc2ccccc2)NNC1=O)c1ccncc1 (centres undefined) | 2.8 | -14.6 | 25.0 | 56.7* | 1.1 | 2.6
COc1ccc(C(=O)N/N=C/c2c[nH]c3ccccc23)cc1 | -9.9 | 4.2 | 4.4 | 55.8* | -0.6 | 36.6*
O=C(N/N=C/c1cc2c(c([N+](=O)[O-])c1)OCO2)c1ccncc1 | 13.1 | -4.3 | 31.1 | 60.8* | -1.1 | 0.7
O=C1C(Cl)=C(N2CCN(c3ccccc3[N+](=O)[O-])CC2)C(=O)c2ccccc21 | -7.4 | -8.5 | 11.1 | 70.6* | . | -11.4
CCOC(=O)N/N=C\c1ccc(OC/C=C/c2ccccc2)cc1 | 1.0 | 11.7 | 33.1 | . | 0.0 | -23.6
N#CCCN(C(=O)COC(=O)CCc1nc2ccccc2c(=O)[nH]1)c1ccc(F)cc1 | 53.6* | 24.1 | . | -0.9 | -1.1 | -2.2
CC(C)c1ccc(NC(=O)C(c2ccc3c(c2)OCO3)N2CCCCC2)cc1 (centres undefined) | -26.6 | -11.6 | 15.3 | 1.4 | 1.7 | -2.7
Cc1nc2c(nc1C)C(=O)c1ccccc1C2=O | -15.3 | . | . | . | . | 0.3
Cc1ccccc1NC(=O)c1ccc2c(c1)OCCO2 | -7.0 | 72.5 | 9.2 | -2.9 | -1.1 | -0.8
CCCCNCCOCCOc1ccc(F)cc1 | -4.2 | 303.8* | 17.2 | 1.3 | -1.2 | -0.7
COc1cc(/C=C/C(=O)c2ccc(NS(=O)(=O)c3ccc(C)cc3)cc2)cc(OC)c1O | 0.3 | 4.1 | 13.1 | -1.1 | . | 11.2*
COc1ccc(N2CCN(C(=O)COC(=O)c3cccc(S(=O)(=O)Nc4cccc(C)c4)c3)CC2)cc1 | -8.8 | -6.1 | -7.3 | 1.7 | 0.9 | -4.4
Cc1ccc(NC(=O)CSc2nnc(-c3ccc(S(=O)(=O)N4CCCC4)cc3)o2)cc1C | -12.1 | . | . | 4.1 | 45.8* | -1.2
COc1ccccc1-c1cn[nH]c1-c1ccc(OCc2ccc([N+](=O)[O-])cc2)cc1O | -2.1 | 10.4 | 9.8 | 4.7 | 9.6 | 4.2
COc1ccccc1C(=O)Nn1c(C)nc2ccccc2c1=O | 6.5 | 0.4 | 13.3 | 5.2 | 1.2 | -2.0
CCN(CC(=O)Nc1cc(Cl)ccc1C)C(=O)CCOc1ccccc1C | -2.7 | -17.7 | 8.9 | 0.9 | 0.6 | -2.5
CCOC(=O)c1ccc(NS(=O)(=O)c2ccc3c(c2)NC(=O)CCS3)cc1 | 1.1 | 71.8 | 39.8 | 2.7 | 0.8 | -5.8
O=C(NC(O)C(=O)c1cccs1)c1cccnc1 (centres undefined) | 83.2* | -10.8 | 50.3 | 0.1 | 3.0 | 1.8
Cc1cc2n(n1)SC(Nc1cc(Cl)ccc1Cl)N2 (centres undefined) | 2.9 | 13.3 | 0.2 | 62.9* | 2.5 | -6.2
CN1c2ccccc2C(O)=C(C(=S)Nc2ccccc2)S1(=O)=O | -11.7 | 0.0 | 15.4 | 12.4 | 0.3 | -3.9
CN(c1ccccc1)c1nc(N2CCCC2)nc(-n2ccnc2)n1 | 19.9 | . | 25.8 | 27.4 | 7.8 | 3.2
O=C(Nc1ccccc1-c1nc2ccccc2[nH]1)c1ccc(N2C(=O)CCC2=O)cc1 | 28.5 | 16.5 | 14.9 | 49.5* | 20.3 | 8.9
COc1cc(-c2nnc(-c3cc(-c4ccccc4)nc4ccccc34)o2)cc(OC)c1OC | 56.3* | . | . | . | . | -0.4
SMILES | H9c2 protect | Mot1-301 SUMO | AI-2 QS mod | AHR act | NTR1 agonist | GRIN3A LBD mod
COc1ccc(CCNC(=O)CSCc2ccc(Cl)cc2)cc1OC | 7.3 | 1.1 | 12.4 | -2.2 | -1.7 | -0.9
COc1cc(/C=N/n2c(COc3ccccc3)n[nH]c2=S)cc(Br)c1O | -3.4 | 16.0 | 13.5 | 3.9 | 0.6 | -1.8
O=C(Nc1nc2c(s1)CCCC2)c1cc(-c2ccc3c(c2)OCO3)nc2ccccc12 | . | -2.7 | 21.2 | 57.4* | -0.9 | .
CCCOC(=O)c1ccc(Oc2cn[nH]c2-c2ccc(O)cc2O)cc1 | -19.0 | -13.0 | 85.3 | 0.2 | 17.3 | 34.2*
Cc1ccc2c(c1)N(Cc1cccc(Cl)c1)C(=O)c1cccnc1O2 | 24.3 | -11.3 | 10.3 | -0.2 | 2.0 | -1.0
Cc1ccc(CNC(=O)Nc2ccc3c(c2)N(C)C(=O)CS3)cc1 | 10.9 | -6.5 | -77.6* | 30.6 | 0.0 | -2.7
Cc1[nH]c2ccccc2c1C(=O)COC(=O)c1ccc([N+](=O)[O-])s1 | -23.3 | -4.5 | -128.1* | 8.5 | 15.6 | -7.5
COCCn1c(SCC(=O)Nc2ccc(F)cc2F)nc2c([nH]c3ccccc32)c1=O | 3.6 | 10.1 | -6.6 | 70.8* | 1.0 | 1.7
COc1ccc(-c2ccccc2)cc1NC(=O)C1(C)CCN1C(=O)C(C)C (centres undefined) | 1.6 | . | . | . | . | .
COc1ccc2nc(NC(=O)C3CCN(S(=O)(=O)c4cccs4)CC3)sc2c1 | 0.0 | 156.8 | 21.8 | 2.3 | 7.1 | -26.7
Cc1ccc(O)c(CNCCNCc2cc(C)ccc2O)c1 | 64.8* | -10.6 | 13.2 | 1.6 | -1.8 | 2.3
CC(=O)c1ccc(-c2ccc(-c3cc(=O)oc4c(C(C)C)ccc(C)c34)cc2)cc1 | -8.7 | . | . | . | 11.3 | -2.0
O=C1CC(C(=O)O)C(c2ccccc2)c2ccccc21 (centres undefined) | 2.8 | . | . | . | . | -0.5
COc1cccc(CNC(=O)CCS(=O)(=O)c2cccc3nonc23)c1 | 8.2 | 285.9* | 24.2 | 6.3 | -1.0 | 1.9
Cc1ccc(S(=O)(=O)N2CCOCC2)cc1C(=O)Nc1nc(-c2ccccn2)cs1 | 54.1* | 1.5 | . | 10.4 | 3.9 | 1.0
CCOC(=O)c1sc(NC(=O)c2ccccc2OC)nc1C | -26.8 | 2.4 | -7.0 | -11.6 | -0.9 | 1.5
O=C(/C=C/c1ccco1)Nc1cccc2cccnc12 | 25.2 | 137.4 | 13.9 | 47.7* | 1.1 | -1.8
COc1ccccc1-c1nnc(-c2ccc(N3CCOCC3)cc2)o1 | 5.1 | -19.6 | 4.1 | 30.7 | 6.2 | 0.0
COc1ccc(OC)c(CN2CCN(C(=O)c3cc(S(=O)(=O)N4CCOCC4)ccc3C)CC2)c1 | . | . | . | . | . | -1.4
CCOc1cccc(C(=O)Nc2ccc3ccccc3c2)c1 | -17.5 | 14.4 | 17.6 | 3.1 | 2.6 | 30.2*
Fc1c(F)c(F)c(SCn2cc(Br)cn2)c(F)c1F | -5.7 | 4.5 | . | -4.0 | 1.0 | -0.9
COc1cccc(NC(=O)CN(C)C(=O)c2cc(-c3cccc(Br)c3)nc3ccccc23)c1 | 21.3 | 20.2 | -3.2 | 2.8 | 10.7 | 18.2*
CN(C(=O)CN1CCN(c2cc(-c3cccc4oc5ccccc5c34)ncn2)CC1)c1ccccc1 | 4.8 | . | . | . | . | .
CCOc1ccccc1C=NNC(=O)C1CC1 | 1.5 | . | . | . | . | -0.5
C=C[C@@]1(C)CC(=O)[C@]2(O)[C@@]3(C)[C@@H](O)CCC(C)(C)[C@@H]3[C@H](O)[C@H](OC(C)=O)[C@@]2(C)O1 | 70.7* | -5.6 | -0.3 | 9.6 | 2.0 | 3.1
